Measured values taken from paper PMC5700166.
Positions count from the first letter of the chain named.

Columns and labels:
Experiment in all cases: protein-binding microarray (PBM); PBM: ~300 nM protein, 6 mM HEPES pH 7.8, 80 mM KCl, 0.5 mM EDTA, 0.5 mM EGTA, 6% glycerol, 35 ng/ul poly-dIdC, 1% milk, 1 h, room temperature; Ap Aiptasia and Nv Nematostella (sea anemones) / Co Capsaspora / Aq Amphimedon (sponge) / Dm Drosophila / Hu human; RHD is the Rel homology domain; high values mean tight binding
Conditions in all cases: dsDNA, one strand shown
[1] = biological target: T1, GST-Ap-NF-kB RHD (Exaiptasia pallida (Aiptasia), UniProt A0A913YAJ5 2-422)
T1 sequence: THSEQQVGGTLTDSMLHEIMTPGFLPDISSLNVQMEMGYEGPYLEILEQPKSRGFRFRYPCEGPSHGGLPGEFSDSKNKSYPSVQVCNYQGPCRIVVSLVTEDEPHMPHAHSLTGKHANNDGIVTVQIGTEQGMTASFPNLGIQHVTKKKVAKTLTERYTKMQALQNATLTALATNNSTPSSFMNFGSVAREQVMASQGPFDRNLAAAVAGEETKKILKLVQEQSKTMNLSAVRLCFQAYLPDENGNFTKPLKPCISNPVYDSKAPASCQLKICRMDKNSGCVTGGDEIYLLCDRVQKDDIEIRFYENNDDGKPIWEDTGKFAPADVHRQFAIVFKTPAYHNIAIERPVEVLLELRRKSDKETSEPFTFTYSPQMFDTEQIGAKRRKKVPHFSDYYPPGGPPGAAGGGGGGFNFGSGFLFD

[2] = biological target: T2, GST-Nv-NF-kB (Cys allele) (Nematostella vectensis, UniProt E5G601 2-411)
T2 sequence: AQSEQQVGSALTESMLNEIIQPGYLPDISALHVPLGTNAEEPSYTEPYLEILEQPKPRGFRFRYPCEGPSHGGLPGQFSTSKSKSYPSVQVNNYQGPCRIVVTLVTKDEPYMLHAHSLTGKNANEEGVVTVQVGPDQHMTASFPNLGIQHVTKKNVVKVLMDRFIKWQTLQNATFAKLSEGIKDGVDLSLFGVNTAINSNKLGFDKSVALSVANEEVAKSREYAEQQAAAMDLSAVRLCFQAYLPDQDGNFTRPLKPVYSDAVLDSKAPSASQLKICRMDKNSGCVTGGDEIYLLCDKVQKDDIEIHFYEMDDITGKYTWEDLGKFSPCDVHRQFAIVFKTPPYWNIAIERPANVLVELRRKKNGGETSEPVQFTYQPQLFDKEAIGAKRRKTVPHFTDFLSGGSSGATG

[3] = biological target: T3, GST-Dm-Relish (Drosophila melanogaster, UniProt Q94527 99-473)
T3 sequence: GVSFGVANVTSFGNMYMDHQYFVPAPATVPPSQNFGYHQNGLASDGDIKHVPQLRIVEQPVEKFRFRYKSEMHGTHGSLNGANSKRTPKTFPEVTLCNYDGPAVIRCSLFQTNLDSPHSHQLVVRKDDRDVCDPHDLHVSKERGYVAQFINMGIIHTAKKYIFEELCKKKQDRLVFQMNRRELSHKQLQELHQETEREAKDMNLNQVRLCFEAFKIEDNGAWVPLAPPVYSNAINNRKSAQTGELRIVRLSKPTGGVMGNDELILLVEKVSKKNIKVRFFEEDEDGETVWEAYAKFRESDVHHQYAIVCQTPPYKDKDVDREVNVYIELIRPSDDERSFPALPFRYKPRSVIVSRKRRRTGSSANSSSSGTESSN

[4] = biological target: T4, GST-Aq-NF-kB (Amphimedon queenslandica, UniProt A9Y5G7 2-389)
T4 sequence: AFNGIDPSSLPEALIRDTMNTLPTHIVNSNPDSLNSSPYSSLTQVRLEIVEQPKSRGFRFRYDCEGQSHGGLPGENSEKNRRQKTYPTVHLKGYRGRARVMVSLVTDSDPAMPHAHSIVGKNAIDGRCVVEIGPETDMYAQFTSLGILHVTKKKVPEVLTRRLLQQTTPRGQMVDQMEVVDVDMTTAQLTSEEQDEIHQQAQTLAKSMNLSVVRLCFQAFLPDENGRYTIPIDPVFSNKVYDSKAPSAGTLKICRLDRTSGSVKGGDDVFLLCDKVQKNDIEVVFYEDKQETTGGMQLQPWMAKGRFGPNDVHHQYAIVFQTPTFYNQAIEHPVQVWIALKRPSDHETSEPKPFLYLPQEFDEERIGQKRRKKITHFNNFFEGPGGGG

[5] = biological target: GST-Hu-p50 (Homo sapiens, UniProt P19838 7-356)
[6] = biological target: T5, GST-Nv-NF-kB (Ser allele) (Nematostella vectensis, UniProt A7UNT2 2-411)
T5 sequence: T2 sequence with Q21R, C66S, S207N, E215Q, V217A, E225K, A268E, D399E

[7] = biological target: T6, GST-Co-NF-kB (Capsaspora owczarzaki, UniProt F1ARL5 200-546)
T6 sequence: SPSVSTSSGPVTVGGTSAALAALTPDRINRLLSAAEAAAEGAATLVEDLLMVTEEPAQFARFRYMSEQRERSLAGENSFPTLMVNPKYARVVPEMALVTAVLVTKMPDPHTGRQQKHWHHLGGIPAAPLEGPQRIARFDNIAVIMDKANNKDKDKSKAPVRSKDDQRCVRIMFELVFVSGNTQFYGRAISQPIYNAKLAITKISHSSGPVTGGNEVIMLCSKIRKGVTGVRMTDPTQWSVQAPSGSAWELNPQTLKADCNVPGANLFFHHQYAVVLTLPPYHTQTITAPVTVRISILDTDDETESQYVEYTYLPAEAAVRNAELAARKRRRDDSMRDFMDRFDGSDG

Chain of GST-Hu-p50 (P19838 7-356): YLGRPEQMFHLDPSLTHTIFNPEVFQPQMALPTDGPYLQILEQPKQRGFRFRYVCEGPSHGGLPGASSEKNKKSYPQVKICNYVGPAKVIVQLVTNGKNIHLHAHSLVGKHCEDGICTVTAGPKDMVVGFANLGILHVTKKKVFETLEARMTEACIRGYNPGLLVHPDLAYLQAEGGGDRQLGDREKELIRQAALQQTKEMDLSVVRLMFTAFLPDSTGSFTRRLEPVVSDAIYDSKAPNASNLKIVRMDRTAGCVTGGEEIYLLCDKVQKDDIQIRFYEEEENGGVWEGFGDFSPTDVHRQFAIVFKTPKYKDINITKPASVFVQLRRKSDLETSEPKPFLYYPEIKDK

Row | Sequence | binding signal [1] [z-score] | binding signal [2] [z-score] | binding signal [3] [z-score] | binding signal [4] [z-score] | binding signal [5] [z-score] | binding signal [6] [z-score] | binding signal [7] [z-score]
1 | CCGATTAACATCAGGAAAGGCCCTGATGTTAATCGGGTCTTGATTCGCTTGACGCTGCTG | 2.38 | 2.62 | 5.48 | 5.31 | 2.61 |  | 
2 | CCGATTAACATCAGGTGTTTCCATGATGTTAATCGGGTCTTGATTCGCTTGACGCTGCTG | 1.26 | 1.06 | 2.26 | 1.98 | 2.81 |  | 
3 | CCGATTAACATCAAGGGGGGGACTGATGTTAATCGGGTCTTGATTCGCTTGACGCTGCTG | 6.81 |  | 4.41 | 4.98 | 4.74 | 4.24 | 5.71
4 | CCGATTAACATCAGATAAACCCCTGATGTTAATCGGGTCTTGATTCGCTTGACGCTGCTG | 4.36 | 4.29 | 5.22 | 4.77 | 4.53 |  | 
5 | CCGATTAACATCAGGGGCTTCCATGATGTTAATCGGGTCTTGATTCGCTTGACGCTGCTG | 4.37 | 4.89 | 6.97 | 5.03 | 4.38 |  | 
6 | CCGATTAACATCACCCTCGAGGGTGATGTTAATCGGGTCTTGATTCGCTTGACGCTGCTG | 1.01 |  | 1.08 | 1.65 | 2.34 | 1.78 | 1.1
7 | CCGATTAACATCAAATCCCCCCCTGATGTTAATCGGGTCTTGATTCGCTTGACGCTGCTG | 8.93 |  | 7.98 | 6.62 | 6.87 | 9 | 9.25
8 | CCGATTAACATCACGGGCTTCCCTGATGTTAATCGGGTCTTGATTCGCTTGACGCTGCTG | 1.85 | 2 | 7.65 | 4.57 | 1.14 |  | 
9 | CCGATTAACATCAGGACATACCCTGATGTTAATCGGGTCTTGATTCGCTTGACGCTGCTG | 1.92 | 2.84 | 2.79 | 5.54 | 1.78 |  | 
10 | CCGATTAACATCACGGGAAGCCCTGATGTTAATCGGGTCTTGATTCGCTTGACGCTGCTG | 2.49 | 1.91 | 7.08 | 4.42 | 1.11 |  | 
11 | CCGATTAACATCAAAGAGTCCCCTGATGTTAATCGGGTCTTGATTCGCTTGACGCTGCTG | 6.56 | 6.17 | 6.3 | 5.8 | 5.88 |  | 3.49
12 | CCGATTAACATCACGGAAACACCTGATGTTAATCGGGTCTTGATTCGCTTGACGCTGCTG | 1.22 |  | 1.78 | 2.29 | 3 | 1.16 | 
13 | CCGATTAACATCAAAAAATCACCTGATGTTAATCGGGTCTTGATTCGCTTGACGCTGCTG | 2.88 | 4.37 | 8.12 | 3.98 | 5.67 |  | 
14 | CCGATTAACATCAGGGCCTTTTGTGATGTTAATCGGGTCTTGATTCGCTTGACGCTGCTG | 1.85 | 1.14 | 5.05 | 2.46 | 2.05 |  | 
